# Records with an inconclusive call do not appear. Unmarked numbers belong to inactive results. Activity calls are given as the source filed them. The call rests on the fitted dose curve; in most records, active means well fitted inhibition curve with a large enough effect; inconclusive means small, poorly fitted or top-dose-only effect; inactive means flat fitted curve, though single readings scatter.
# Columns and labels:
# CRL-7250 = normal cell line; assay: Cytotoxic Profiling of Annotated Libraries Using Quantitative High-Throughput Screening (AID 1296008); conditions: Five cell lines viability, CellTiter-Glo ATP luminescence, 48-72 h; max response: hits give low values; further: potency means the concentration at half of the fitted maximal effect; on max response: on the % scale 0 is the no-effect control and ±100 the full control effect
# Summary of the method: (§1)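 Compounds were pin-transferred onto cells and incubated 48 or 72 hr at 37 degree Celsius, 95% humidity. CellTiter-Glo was added, plates sat 10 min at room temperature, then ATP-coupled luminescence was imaged as the viability read-out.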
# HaCat [1] = assay: as above; conditions: Five cell lines viability, CellTiter-Glo ATP luminescence, 48-72 h; max response: hits give low values
# Summary of the method: as §1
# KB-3-1 = assay: as above; conditions: Five cell lines viability, CellTiter-Glo ATP luminescence, 48-72 h; max response: hits give low values
# Summary of the method: as §1
# NIH3T3 = assay: as above; conditions: Five cell lines viability, CellTiter-Glo ATP luminescence, 48-72 h; max response: hits give low values
# Summary of the method: as §1
# HACAT [2] = assay: qHTS assay to identify novel small-molecules to repurpose for Merkel cell carcinoma treatment (AID 1296009); conditions: MCC and control cell lines, CellTiter-Glo viability, 72 h; at 44.8 µM (top of the series) unless noted
# Summary of the method: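 Viability readout: ATP luminescence (CellTiter-Glo) after 72 hr drug exposure at 37 degree celsius. Dose-response format was 8 points for NPC and 11 points for MIPE; data normalized to in-plate controls.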
# Further: nearly all actives have a fitted effect of over 60% in size.
compound,measurement,setting,value
Cc1ccc(CNc2ncnc3ccc(-c4ccc(CO)o4)cc23)o1,max response,CRL-7250,-10.7%
same,Potency,HaCat [1],16.4 µM (active)
same,max response,KB-3-1,8.1%
same,max response,NIH3T3,-6.8%
COc1cc(C2OC(c3ccc(OC)c(OC)c3)C(C)C2C)ccc1O (centres undefined),max response,CRL-7250,-1.49%
same,outcome,HaCat [1],inactive
same,max response,KB-3-1,-5.2%
same,max response,NIH3T3,-6.22%
same,outcome,HACAT [2],inactive
C[C@@H]1CC[C@@]23CC[C@]4(C)[C@@](C=CC5[C@@]6(C)CC[C@H](O)C(C)(C)C6CC[C@]54C)(OC2=O)C3[C@H]1C (some centres undefined),outcome,CRL-7250,inactive
same,max response,HaCat [1],-10.7%
same,max response,KB-3-1,7.23%
same,max response,NIH3T3,0.572%
COc1ccc2c(c1O[C@H]1CCNC1)CCC2,max response,CRL-7250,-1.86%
same,outcome,HaCat [1],inactive
same,max response,KB-3-1,-7.28%
same,outcome,NIH3T3,inactive
same,outcome,HACAT [2],inactive
COc1ccc(CNCc2cccc3ccccc23)cc1,outcome,CRL-7250,inactive
same,max response,HaCat [1],-12.6%
same,max response,KB-3-1,3.07%
same,max response,NIH3T3,-4.32%
CC1(C)Oc2ncnc(N)c2N=C1c1ccc(C23CCC(CC(=O)O)(CC2)CC3)cc1,max response,CRL-7250,1.74%
same,outcome,HaCat [1],inactive
same,max response,KB-3-1,-2.56%
same,max response,NIH3T3,-15.7%
same,outcome,HACAT [2],inactive
Cc1cccc(-c2[nH]ncc2-c2ccc(F)c(-c3cnn(CCO)c3)c2)n1,max response,CRL-7250,-17.9%
same,max response,HaCat [1],3.16%
same,max response,KB-3-1,-8.92%
same,max response,NIH3T3,-23.9%
CO[C@H]1O[C@@H]2O[C@@]3(C)CCC4[C@H](C)CCC([C@H]1C)[C@]42OO3 (some centres undefined),outcome,CRL-7250,inactive
same,max response,HaCat [1],-12.1%
same,outcome,KB-3-1,inactive
same,outcome,NIH3T3,inactive
C[C@@H](O[C@H]1OCCN(Cc2nn(P(=O)(O)O)c(=O)[nH]2)[C@H]1c1ccc(F)cc1)c1cc(C(F)(F)F)cc(C(F)(F)F)c1,max response,CRL-7250,0.664%
same,max response,HaCat [1],-1.44%
same,max response,KB-3-1,6.69%
same,max response,NIH3T3,-9.38%
